Source: PubChem BioAssay (NCATS)
Values without a mark were called inactive. Results filed as inconclusive are left out. A call without a number means that no potency is given here. Activity calls are given as the source filed them. Calls come from the whole dose curve; as a rule, active = well fitted curve in the direction sought with a large enough effect; inconclusive = small, poorly fitted or top-dose-only effect, or another doubt; inactive = no such curve, though single readings can be large; an effect the other way counts as inactive or inconclusive.

Experiments:
[1] = biological target: Glutathione peroxidase 1 (Homo sapiens) (UniProt P07203); experiment: Primary qHTS Assay for Inhibitors of Recombinant Selenoprotein Glutathione Peroxidase 1 (GPX1) (AID 1845191); note: nearly all actives have a fitted effect of over 65% in size
Method in brief: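 GPX1 10 nM, GR 100 nM, GSH 1 mM, NADPH 0.5 mM, CHP 0.5 mM (final). 30-min cpd preincubation, RT. Ex340/Em450 read t=0, t=15 min.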

[2] = biological target: Phospholipid hydroperoxide glutathione peroxidase GPX4 (Homo sapiens) (UniProt P36969); experiment: Primary qHTS Assay for Inhibitors of Recombinant Selenoprotein Glutathione Peroxidase 4 (GPX4) (AID 1845192); note: nearly all actives have a fitted effect of over 65% in size; for activity change, negative = inhibition: series mostly up to about 50 µM
Method in brief: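 qHTS, GR-coupled: GPX4 200 nM + cpd 30 min RT → GSH 1 mM, NADPH 0.5 mM, GR 100 nM → CHP 0.5 mM start; fluor 340/450 at t0 and t15 min; no-enzyme wells as control.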

[3] = biological target: Luciferin 4-monooxygenase (Photinus pyralis) (UniProt P08659); experiment: Primary firefly luciferase (FLuc) qHTS assay for identification of artifact compounds. (AID 1845220); note: nearly all actives have a fitted effect of over 60% in size; for activity change, negative = inhibition: series mostly up to about 54 µM
Method in brief: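 qHTS, 15 min compound preincubation with substrate (10 uM luciferin, 10 uM ATP) at RT, then 10 nM FLuc; 5 min; luminescence; % inhibition vs no-enzyme/DMSO controls, 4-parameter Hill fit.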

[4] = Primary fluorescence-based thiol-reactive (MSTI) qHTS assay for identification of artifact compounds. (AID 1845221); note: nearly all actives have a fitted effect of over 65% in size; note: potency is the fitted concentration of half-maximal effect;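 for activity change, negative = thiol reactive: series mostly up to about 54 µM; thiol-reactive compounds lower the probe fluorescence signal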
Method in brief: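 First, 4 uM MSTI in 2% DMSO/PBS pH 7.4 was dispensed; next, compounds were added; then plates sat 1 h at room temperature without light. Finally, emission at 598 nm was recorded.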

[5] = tested on: Nanoluciferase (engineered Oplophorus gracilirostris luciferase); experiment: Primary Nanoluciferase (NLuc) qHTS assay for identification of artifact compounds. (AID 1845222); note: series mostly up to about 54 µM
Method in brief: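 Luminescence read-out of secreted NLuc in S16 cell conditioned medium (1:55); compounds tested with 15 min RT preincubation, then Nano-Glo substrate 1:100, 5 min. % inhibition vs no-enzyme and DMSO controls, 4-parameter Hill fit.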

[6] = Primary redox qHTS assay for identification of artifact compounds. (AID 1845223)
Method in brief: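 Redox-cycling detection via DTT (250 uM final) oxidation coupled to Amplex Red (25 uM)/HRP (250 mU/mL) in HBSS. 15 min preincubation plus 30 min after DTT, room temperature. Ex/Em 525/598 nm; 4-parameter Hill fit against DMSO and 10 uM DA3003.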

Chain of Phospholipid hydroperoxide glutathione peroxidase GPX4 (Homo sapiens) (P36969 whole entry, looked up): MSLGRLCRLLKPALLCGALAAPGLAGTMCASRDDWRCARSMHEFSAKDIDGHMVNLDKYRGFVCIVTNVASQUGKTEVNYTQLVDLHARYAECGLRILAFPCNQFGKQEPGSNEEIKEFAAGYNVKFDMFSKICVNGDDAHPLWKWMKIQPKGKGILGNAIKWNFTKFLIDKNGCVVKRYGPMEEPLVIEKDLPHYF
Chain of Glutathione peroxidase 1 (Homo sapiens) (P07203 whole entry, looked up): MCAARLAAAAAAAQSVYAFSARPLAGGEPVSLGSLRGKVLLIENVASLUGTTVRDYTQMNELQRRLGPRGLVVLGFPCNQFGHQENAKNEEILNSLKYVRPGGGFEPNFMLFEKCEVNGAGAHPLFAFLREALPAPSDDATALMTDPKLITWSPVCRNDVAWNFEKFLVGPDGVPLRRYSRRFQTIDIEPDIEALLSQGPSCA

SMILES | Potency [1] | Potency [2] | Potency [3] | Potency [4] | Potency [5] | Potency [6] | activity change, negative = inhibition [3] | activity change, negative = thiol reactive [4] | activity, negative = inhibition [5] | redox activity (% of DA3003) [6]
COc1ccc([C@H]2Cc3cccc(O)c3C(=O)O2)cc1OC | inactive | inactive | inactive | inactive | inactive | inactive |  |  |  | 
CCCCc1ccc(NS(=O)(=O)c2ccc(F)cc2)cc1 | inactive | inactive | inactive | inactive | inactive | inactive |  |  |  | 
CC(=O)CC(=O)Nc1ccc(Cl)c(C(F)(F)F)c1 | inactive | inactive | inactive | inactive | inactive | inactive |  |  |  | 
CC(=O)O[C@@H]1CC[C@@]2(C)C(CC[C@]3(C)C2[C@H](O)C=C2[C@H]4[C@@H](C)[C@H](C)CC[C@]4(C)CC[C@]23C)[C@@]1(C)C(=O)O (stereo not given in full) | inactive | inactive | inactive | inactive | inactive | inactive |  |  |  | 
N#Cc1ccc(O[C@@H]2c3ccccc3C[C@H]2N2CCC[C@@H](N)C2)c(Cl)c1 | inactive | inactive | inactive | inactive | inactive | inactive |  |  |  | 
O=S(=O)(N[C@H]1CCCC[C@@H]1N1CCOCC1)c1ccc(Cl)cc1 | inactive | inactive | inactive | inactive | inactive | inactive |  |  |  | 
C/C=C(\C)C(=O)O[C@H]1C=CC(=O)O[C@H]1/C=C/[C@@H](O)[C@H](C)O | inactive | inactive | inactive | inactive | inactive | inactive |  |  |  | 
C=C1CCN([C@H](C)[C@](O)(Cn2cncn2)c2ccc(F)cc2F)CC1 | inactive | inactive | inactive | inactive | inactive | inactive |  |  |  | 
CCC(C)C1NC(=O)C(Cc2ccccc2)NC(=O)C(CCCCCC(=O)C(O)CO)NC(=O)C2CCCCN2C1=O (stereo not given) | inactive | inactive | inactive | inactive | inactive | inactive |  |  |  | 
CC1CCCC(O)CCC/C=C/c2cc(OS(=O)(=O)O)cc(O)c2C(=O)O1 (stereo not given) | inactive | inactive | inactive | inactive | inactive | inactive |  |  |  | 
CCCCNc1ncc(C(=O)NCc2ccc(-n3ccnc3)cc2)c(NC2CCC(O)CC2)n1 (stereo not given) | inactive | inactive | inactive | inactive | inactive | inactive |  |  |  | 
C=C1C(=O)OC2CC(C)C(CCC(C)=O)=CCC12 (stereo not given) | inactive | inactive | inactive | inactive | inactive | inactive |  |  |  | 
COC1C(O)C(OC2CCC3(C)C(CCC45CCC6C7(COC(=O)C7)OC4(O)C6(C)CCC35)C2)OC(C)C1OC1OC(CO)C(OC2OC(CO)C(O)C(O)C2O)C(O)C1O (stereo not given) | inactive | inactive |  |  |  |  | 0.42% [at 11.6 µM] | 19.5% [at 11.5 µM] | 4.19% [at 11.6 µM] | 3.19% [at 11.5 µM]
CC(=O)OC1CC(O)(C(C)C)C2C(OC(=O)c3ccc(O)cc3)C=C(C)C(=O)CC12C (stereo not given) | inactive | inactive | inactive | inactive | inactive | inactive |  |  |  | 
O=C1Nc2nc(-c3c(O)cccc3OCC3CC3)cc([C@@H]3CCCNC3)c2CO1 | inactive | inactive | inactive | inactive | inactive | inactive |  |  |  | 
CCNc1nc(Nc2cc(F)c(C(=O)N3CCOCC3)cc2OC)ncc1C(F)(F)F | inactive | inactive | inactive | inactive | inactive | inactive |  |  |  | 
C=C1CCCC2(C)CCC(C(C)(C)OC3OC(C)C(O)C(O)C3OC(=O)/C(C)=C\C)CC12 (stereo not given) | inactive | inactive | inactive | inactive | inactive | inactive |  |  |  | 
CCNC(=O)Nc1ccc(-c2nc3c(c(N4CCOCC4C)n2)CCN(C2COC2)C3)cc1 (stereo not given) | inactive | inactive | inactive | inactive | inactive | inactive |  |  |  | 
C=CC1(C)CC(O)C(C(=C)C(=O)OC)C(O)C1C(=C)CO (stereo not given) | inactive | inactive | inactive | inactive | inactive | inactive |  |  |  | 
COc1cc(C[C@H]2C(=O)OC[C@@H]2Cc2ccc(OC)c(OC)c2)ccc1O | inactive | inactive | inactive | inactive | inactive | inactive |  |  |  | 
C[C@H]1CC[C@@]2(OC1)O[C@H]1CC3C4CC[C@H]5C[C@@H](O)CC[C@]5(C)C4=CC(=O)[C@]3(C)[C@H]1[C@@H]2C (stereo not given in full) | inactive | inactive | inactive | inactive | inactive | inactive |  |  |  | 
COc1ccc(CN2CCN(CCCSc3cc(C(C)(C)C)c(O)c(C(C)(C)C)c3)CC2)c(OC)c1OC | inactive | inactive |  |  |  |  | 3.48% [at 11.6 µM] | 2.62% [at 11.5 µM] | 3.22% [at 11.6 µM] | 6.4% [at 11.5 µM]
CC(=O)OC(C)(C)/C=C/C(=O)C(C)(O)C1C(O)CC2(C)C3CC=C(C(C)(C)C(=O)O)C(CC(=O)O)C3(C)C(=O)CC12C (stereo not given) | inactive | inactive | inactive | inactive | inactive | inactive |  |  |  | 
O=C(NCCCCCCCCNC(=O)C(Cl)Cl)C(Cl)Cl | inactive | inactive | inactive | inactive | inactive | inactive |  |  |  | 
C=C1C(=O)OC2C3=C(C)C(=O)CC3C(C)CC(O)C12 (stereo not given) | inactive | inactive | inactive | 11.9 µM (active) | inactive | inactive |  |  |  | 
